An excerpt weighted towards active compounds, which were near 7.9% of everything screened.
Shh pathway inh – blocks Sonic Hedgehog signaling. Shh-LIGHT2 Gli-luciferase reporter, 30 h. inhibition, % (no concentration beside the values). 22,000 compounds, 2.1% hits;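 active = mean inhibition across valid replicates above about 65%, limit read from the data; inconclusive = mean under the limit, yet half or more replicates past it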;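 also: pathway switched on by Shh-conditioned medium diluted 1 in 25 in low serum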
PD-1 reverse act – activators reversing PD-1 mediated T-cell inhibition | primary human CD4 T cells, PD-L1 beads, CellTiter-Glo 96 h | activation, % (concentration not given with the values) | 29,000 tested, under 10 active | AID 2316; call rule not given here;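 also: 0% = median vehicle wells and 100% = positive control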
NOMO-1 viab – STK33 inhibitor candidate reducing NOMO-1 cell viability | NOMO-1 AML viability, CellTiter-Glo luminescence, 72 h | inhibition, % (concentration not given with the values) | 37,000 compounds, 7.5% hits; in the data active = inhibition above about 80%; inconclusive = no clear call, values can overlap the other calls
MITF inhib – MITF inhibition; AID 2240; 37,000 compounds, 0.28% hits; TRPM1 promoter luciferase, luminescence, 24 h; inhibition, % (no concentration beside the values); in the data active = inhibition above about 85%; inconclusive = no clear call, values can overlap the other calls; inactive = below about 68%;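 also: human melanocyte line stably carrying TRPM1 promoter luciferase reporter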
Numbers without * were called inactive; u = inconclusive; x = no result given.

SMILES | Shh pathway inh | PD-1 reverse act | NOMO-1 viab | MITF inhib
Cc1cc(C)nc(NS(=O)(=O)c2ccc(Nc3nc(-c4ccc(F)cc4)cs3)cc2)n1 | x | -1 | 10 | -9
Cc1ccc(C)c(NC(=O)CSc2nnnn2-c2ccc(C(=O)O)cc2)c1 | x | -1 | 13 | -11
C[C@H](CO)N1C[C@H](C)[C@H](CN(C)Cc2ccccc2)Oc2c(NC(=O)Nc3ccc(F)cc3)cccc2C1=O | 4 | -1 | 63 | 16
C[C@H](CO)N1C[C@H](C)[C@H](CN(C)C(=O)Nc2ccc(F)cc2)Oc2ccc(NC(=O)Nc3ccc(C(F)(F)F)cc3)cc2C1=O | 69* | -3 | 112* | 49
C[C@@H]1CN([C@H](C)CO)C(=O)c2cccc(NC(=O)Nc3ccccc3)c2O[C@@H]1CN(C)Cc1ccc(C(=O)Nc2ccccc2N)cc1 | x | -5 | 128* | 13
Cc1ccc(OCC(=O)Nc2sc(C)c(C)c2C(N)=O)cc1 | x | x | 30 | -38
COc1ccc(CN(C)C[C@H]2Oc3ccc(NC(=O)Nc4ccccc4)cc3C(=O)N([C@H](C)CO)C[C@H]2C)cc1 | -9 | x | 37 | -4
CN(C)c1nc(C(C)(C)C)cc2c1C(=O)NC2=O | -9 | 0 | -18 | -10
C[C@@H]1CN([C@@H](C)CO)C(=O)Cc2cc(NC(=O)Nc3ccc(C(F)(F)F)cc3)ccc2O[C@@H]1CN(C)S(C)(=O)=O | x | 0 | 114* | 14
C[C@H](CO)N1C[C@H](C)[C@H](CN(C)S(=O)(=O)c2cccs2)Oc2ccc(NC(=O)Nc3ccc4c(c3)OCO4)cc2CC1=O | 0 | 1 | 86* | 24
Cc1ccc(-c2csc3nc4c5ccccc5c(NCCCN5CCOCC5)nn4c(=O)c23)cc1 | x | -15 | 114* | -35
Cc1cc(C)nc(NS(=O)(=O)c2ccc(-n3c(-c4ccc5ccccc5n4)n[nH]c3=S)cc2)n1 | x | 0 | -4 | -12
FC(F)(F)c1ccc(-c2nnc(SCc3ccncc3)n2Cc2ccco2)cc1 | x | 0 | 20 | 16
COc1ccc(CN(C)C[C@@H]2Oc3ccc(NC(=O)Nc4cccc5ccccc45)cc3CC(=O)N([C@@H](C)CO)C[C@@H]2C)cc1 | 69* | x | 25 | -8
COc1ccc(CN(C)C[C@H]2Oc3ccc(NS(=O)(=O)c4ccccc4)cc3C(=O)N([C@@H](C)CO)C[C@@H]2C)cc1 | x | -4 | 11 | -8
Clc1ccccc1/C=C/C=Nc1ccc(N2CCOCC2)cc1 | 27 | 0 | 122* | -50
C[C@@H]1CN([C@@H](C)CO)C(=O)c2cc(NC(=O)CCCCCC(=O)Nc3ccccc3N)ccc2O[C@@H]1CN(C)Cc1ccc2c(c1)OCO2 | x | -1 | 95* | 29
CC1(C)CC[C@@]2(C(=O)O[C@@H]3O[C@H](CO)[C@@H](O)[C@H](O)[C@H]3O)C(C1)C1=CCC3[C@@]4(C)CC[C@@H](O[C@@H]5O[C@H](C(=O)O)[C@@H](O[C@@H]6OC[C@@H](O)[C@H](O)[C@H]6O)[C@H](O)[C@H]5O)C(C)(C)C4CC[C@@]3(C)[C@]1(C)C[C@H]2O (stereo partly specified) | -10 | 0 | 15 | -8
CN(/N=C/c1ccccc1)C1=NS(=O)(=O)c2ccccc21 | x | 1 | 45 | -1
c1ccc(-c2ccc3c4ccccc4cc-3o2)cc1 | -3 | 0 | 106* | 18
C[C@@H]1CN([C@@H](C)CO)C(=O)c2cc(NC(=O)Nc3ccccc3)ccc2O[C@@H]1CN(C)Cc1ccc(-c2ccccc2)cc1 | x | -5 | 114* | -3
Cc1ccc(S(=O)(=O)Nc2ccc3c(c2)CC(=O)N([C@@H](C)CO)C[C@H](C)[C@@H](CN(C)Cc2ccc(C(=O)Nc4ccccc4N)cc2)O3)cc1 | x | 1 | 48 | 12
C[C@@H]1CN([C@H](C)CO)C(=O)c2cccc(NC(=O)c3nc4ccccc4s3)c2O[C@H]1CN(C)S(=O)(=O)c1ccccc1 | u | x | 47 | 9
O=C(O)C12C3CCC4C5C3C1C5(C(=O)O)C42 (stereo unspecified) | x | 1 | -5 | -12
C[C@@H]1CN([C@H](C)CO)C(=O)Cc2cc(NC(=O)CCCCCC(=O)Nc3ccccc3N)ccc2O[C@@H]1CN(C)Cc1ccc(Cl)c(Cl)c1 | x | -3 | 137* | 49
SMILES | Shh pathway inh | PD-1 reverse act | NOMO-1 viab | MITF inhib
C[C@@H]1CN([C@H](C)CO)C(=O)c2cccc(NC(=O)c3ccc(-c4nccs4)cc3)c2O[C@@H]1CN(C)CC1CCCCC1 | -4 | 0 | 2 | -9
Cc1sc2ncnc(NCCCN3CCOCC3)c2c1-c1ccccc1 | x | x | 19 | -2
C[C@@H]1CN([C@@H](C)CO)C(=O)c2cc(NC(=O)Nc3cccc4ccccc34)ccc2O[C@@H]1CN(C)Cc1ccc(C(=O)Nc2ccccc2N)cc1 | x | -2 | 110* | 8
COC(=O)[C@]1(Cc2ccc(O)c(CC=C(C)C)c2)OC(=O)C(=O)C1c1ccc(O)cc1 (stereo partly specified) | -41 | -1 | 45 | -6
Cc1ccc(S(=O)(=O)N(C)C[C@@H]2Oc3c(NC(=O)Nc4ccc(C(F)(F)F)cc4)cccc3C(=O)N([C@H](C)CO)C[C@H]2C)cc1 | -5 | -4 | u | 3
C[C@H]1CN([C@@H](C)CO)C(=O)Cc2cc(NC(=O)Nc3ccc(C(F)(F)F)cc3)ccc2O[C@H]1CN(C)Cc1ccc(Cl)c(Cl)c1 | 9 | -17 | 136* | 93*
C[C@@H]1CN([C@H](C)CO)C(=O)c2cccc(NC(=O)Nc3ccccc3)c2O[C@@H]1CN(C)C(=O)Nc1cccc2ccccc12 | -45 | 0 | 105* | -4
C=C1C(=O)O[C@@H]2/C=C(/C)CC/C=C(/C(=O)O)C[C@@H](OC(=O)/C(C)=C/C)C12 (stereo partly specified) | -29 | 0 | 38 | -30
O=C(c1cccc(Cl)c1)N1CCOCC1 | -12 | 4 | 4 | 6
COc1ccc(CN(C)C[C@@H]2Oc3c(NC(=O)Nc4ccc(OC)cc4)cccc3C(=O)N([C@@H](C)CO)C[C@@H]2C)cc1 | -62 | 1 | 15 | -13
C=C(C)C(=O)O[C@H]1C[C@@]2(C)OC(=CC2=O)/C(COC(C)=O)=C\[C@H]2OC(=O)C(=C)C12 (stereo partly specified) | u | -13 | 120* | 34
Cc1ccc(N2C3=C(C(=O)CC(C)(C)C3)C(c3cccs3)C3=C2CC(C)(C)CC3=O)cc1C | -42 | -7 | 118* | -18
Cc1ccc(C(=O)Nc2cc3ccccc3oc2=O)cc1 | 19 | 0 | 139* | 72
O=c1cc(-c2ccccc2)nc2nc(NCc3cccc([N+](=O)[O-])c3)[nH]n12 | x | 2 | 25 | -19
Cc1ccc(C(=O)CSc2nnc(-c3ccco3)o2)o1 | x | 0 | 22 | -53
C[C@H](CO)N1C[C@H](C)[C@H](CN(C)Cc2ccc3c(c2)OCO3)Oc2ccc(NC(=O)CCCCCC(=O)Nc3ccccc3N)cc2CC1=O | x | 0 | 132* | 30
OC(COc1ccc(Nc2ccccc2)cc1)COc1ccc(Nc2ccccc2)cc1 | 53 | 3 | 103* | 4
O=C(CCCOc1ccc(Cl)cc1Cl)Nc1ccc2c(c1)OCCO2 | -66 | 0 | 9 | -53
Cc1ccc(S(=O)(=O)N(C)C[C@@H]2Oc3c(NS(=O)(=O)c4c(C)noc4C)cccc3C(=O)N([C@@H](C)CO)C[C@@H]2C)cc1 | 89* | x | -6 | -1

From PubChem BioAssay
